This is a sample that favours compounds with a hit; in the whole collection about 7% have one here.
rCAG RNA binder – binders of r(CAG) RNA repeats, primary screen, biochemical, fluorescence. r(CAG) RNA repeat, TO-PRO-1 dye displacement fluorescence. inhibition, % at 3 µM. 1.3% of 370,000 active. AID 651821, 2012;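 active means inhibition above the plate cutoff, the mean of all test compounds on that plate plus 3 SD, cut at about 35% in these data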;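 further: higher means more dye released from RNA so lower well fluorescence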
AHR activator – AHR activators, primary screen, cell-based, luminescence, luciferase reporter, human; 2.5% of 320,000 active; AHR-responsive luciferase reporter cells; Aryl hydrocarbon receptor (Homo sapiens), P35869; activation, % at 5 µM; in the data active means activation above about 47%
Target sequence (P35869 whole entry, looked up): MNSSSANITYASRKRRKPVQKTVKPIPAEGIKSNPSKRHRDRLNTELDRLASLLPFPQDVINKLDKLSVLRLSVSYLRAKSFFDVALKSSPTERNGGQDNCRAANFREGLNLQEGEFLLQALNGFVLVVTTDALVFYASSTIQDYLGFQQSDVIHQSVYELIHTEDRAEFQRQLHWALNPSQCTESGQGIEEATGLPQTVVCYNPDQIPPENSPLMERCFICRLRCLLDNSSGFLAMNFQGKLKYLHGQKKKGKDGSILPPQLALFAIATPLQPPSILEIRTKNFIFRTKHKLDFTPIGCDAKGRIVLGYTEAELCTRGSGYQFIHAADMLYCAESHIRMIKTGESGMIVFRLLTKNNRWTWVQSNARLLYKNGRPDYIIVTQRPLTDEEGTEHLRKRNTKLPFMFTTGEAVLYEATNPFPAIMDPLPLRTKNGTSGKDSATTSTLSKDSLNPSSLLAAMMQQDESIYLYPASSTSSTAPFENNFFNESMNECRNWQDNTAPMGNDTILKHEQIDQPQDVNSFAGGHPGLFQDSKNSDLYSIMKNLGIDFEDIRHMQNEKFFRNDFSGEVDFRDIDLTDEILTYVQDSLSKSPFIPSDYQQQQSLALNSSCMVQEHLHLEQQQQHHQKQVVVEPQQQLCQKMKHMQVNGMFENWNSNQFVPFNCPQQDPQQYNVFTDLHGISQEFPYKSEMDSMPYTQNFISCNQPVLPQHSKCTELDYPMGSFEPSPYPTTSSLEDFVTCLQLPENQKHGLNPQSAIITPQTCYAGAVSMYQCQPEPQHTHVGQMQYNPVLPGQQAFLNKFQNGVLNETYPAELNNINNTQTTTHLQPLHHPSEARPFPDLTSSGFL
ADAM10 inh – human ADAM10 inhibitors, primary screen, biochemical, QFRET, HTS | recombinant ADAM10, EDANS/DABCYL FRET peptide cleavage, 3 h | Disintegrin and metalloproteinase domain-containing protein 10 (Homo sapiens), O14672 | 0.62% of 370,000 active | inhibition, % at 7 µM;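 active means inhibition above a per-campaign cutoff equal to the mean of compounds falling between control-based bounds plus 3 SD, cut at about 20% in these data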
proKLK7 act – proKLK7 zymogen activators, primary screen, biochemical, fluorescence intensity. Kallikrein-7 (Homo sapiens), P49862. purified proKLK7, EDANS-DABCYL substrate fluorescence; 100% is mature enzyme control, 0% vehicle. activation, % at 7 µM. 0.9% of 370,000 active. AID 652039, 2013;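 active means activation above the mean of all tested compounds plus 3 SD, computed per campaign excluding outliers beyond control limits, cut at about 13% in these data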
GRIN3A LBD mod – binders of NR3A ligand-binding domain, primary screen, biophysical, differential scanning fluorimetry, uHTS | Glutamate receptor ionotropic, NMDA 3A (GRIN3A) ligand-binding domain | NR3A LBD differential scanning fluorimetry, Tm shift; 0% = protein alone, 100% = glycine-bound protein | Tm shift relative to glycine control, % at 25 µM | 2.5% of 340,000 active;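 active means melting temperature shift of at least 10% of the positive control shift, at one fixed dose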
ADAM17 inh – ADAM17 inhibitors, primary screen, biochemical, QFRET | Disintegrin and metalloproteinase domain-containing protein 17 (Homo sapiens), P78536 | recombinant ADAM17, EDANS/DABCYL FRET peptide cleavage | inhibition, % at 6.95 µM | 0.83% of 370,000 active;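 active means inhibition above the mean of compounds lying between control limits plus 3 SD, set per campaign, cut at about 8.5% in these data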
Hits are given with their value; - = inactive; . = not tested or not shown.

SMILES	rCAG RNA binder	AHR activator	ADAM10 inh	proKLK7 act	GRIN3A LBD mod	ADAM17 inh
Cc1cccc2c3nc4ccccc4nc3n(C)c12	-	68.9	-	-	-	-
Cc1cccc(C(=O)Oc2ccc(/C=N/NC(=O)c3cc(O)cc(O)c3)cc2)c1	-	.	-	-	14	-
COc1ccc2c(c1)CNC2CS(=O)(=O)NCc1ccc(F)cc1 (configuration not stated)	-	.	-	-	.	-
CCCCN(CC)c1nc(-c2ccncc2)nc2ccccc12	-	72.7	-	-	-	-
CCNC(=S)N1CCn2c(nc3ccccc32)C1	-	-	-	-	12	-
CSc1nncn1/N=C/c1ccc2c(c1)OCO2	-	50.9	-	-	-	-
COCCN=c1scc(-c2ccccc2)n1/N=C/c1c[nH]c2ccccc12	-	55	-	-	-	-
C=CCn1c(N/N=C/c2ccc(O)cc2)nc2ccccc2c1=O	-	-	-	-	12	-
CCOC(=O)C1=C(N)Oc2ccc3ccccc3c2C1c1cccc(O)c1 (configuration not stated)	-	50.1	-	-	-	-
Cc1cccnc1NC(=S)NC(=O)c1cncc(Br)c1	-	-	-	32	-	-
CCCOc1ncnc2c1[nH]c1ccccc12	-	80	-	-	-	-
Cc1ccc(-c2nnc3ccc(SCC(=O)Nc4cc(C)on4)nn23)cc1	-	-	-	-	-	-
Cc1ccc(S(=O)(=O)N2CC3(COC(C)(C)OC3)C[C@H]2CON2C(C)(C)CCCC2(C)C)cc1	.	.	-	.	.	-
O=C(CN1CCN(Cc2ccccc2Cl)C1=O)NCCCN1CCOCC1	-	-	-	-	-	-
COC(=O)[C@H]1C[C@@]2(C#N)c3ccccc3N(C(=O)OC(C)(C)C)[C@H]2N1C(=O)OC(C)(C)C	-	.	-	-	.	-
COc1ccc(N=C2S/C(=C\c3ccc(OC(C)C(=O)O)c(OC)c3)C(=O)N2CCc2c[nH]c3ccccc23)cc1 (configuration not stated)	49	.	-	-	-	-
O=C(/C=C/c1ccc2c(c1)OCO2)Nc1nc2ccccc2s1	-	-	-	-	14	-
Nc1nc(NCc2ccco2)nc(Nc2ccc(F)cc2)c1[N+](=O)[O-]	-	113	-	-	-	-
OCCNc1nc(Nc2ccc(Cl)cc2)nc(N2CCCC2)n1	-	-	-	-	-	-
COC(=O)C1=C(C)N(C)C(=NCc2ccc3c(c2)OCO3)NC1c1cccc(C(F)(F)F)c1 (configuration not stated)	-	.	-	-	.	-
Cc1ccc(Cl)c2sc(NC(=O)C3CC3)nc12	-	49	-	-	-	-
COc1ccc(-c2cc(C(=O)N(C)Cc3ccccc3F)c3ccccc3n2)cc1OC	-	71	-	-	-	-
CC(C)N1Cc2nnn(Cc3ccccc3)c2-c2cc(N3CCCC3)ccc2S1(=O)=O	-	.	-	-	.	-
COc1ccc(CCN2C(=O)c3cccc4cccc(c34)C2=O)cc1OC	-	70	-	-	-	-
CCc1ccc2c(CN3CCc4ccccc43)cc(=O)oc2c1	-	-	-	-	-	-
SMILES	rCAG RNA binder	AHR activator	ADAM10 inh	proKLK7 act	GRIN3A LBD mod	ADAM17 inh
CS(=O)(=O)c1cccc(C(=O)OCC(=O)Nc2ccc3c(c2)OCO3)c1	-	-	-	-	-	-
Cn1nc(-c2ccccc2)cc1NC(=O)Nc1ccc(C(C)(C)C)cc1	-	-	-	-	16.8	-
Cc1cc2[nH]c3c4ccccc4nc(C)c3c2cc1C	-	.	-	-	10	-
CSc1ccc(/C=N/NC(=O)c2ccc(C)c(C)c2)cc1	-	-	-	-	-	-
NS(=O)(=O)c1ccc(NC(=O)/C=C/c2ccc(S(=O)(=O)NCc3ccco3)cc2)cc1	-	-	-	-	38	-
Cc1cccc(-c2nnc(-c3ccc(N)cc3)o2)c1	-	-	-	-	-	-
CCCCc1c(-c2ccccc2OC)ncn1Cc1cccc(F)c1F	-	.	-	-	.	-
COc1ccc(Br)cc1CNC(=O)c1ccc2c(c1)N(C)CCS2	-	49	-	-	-	-
Cc1cc(O)cc(=O)n1-c1cccc(C(F)(F)F)c1	-	.	-	-	.	-
O=C(Nc1nnc(S(=O)(=O)N2CCCC2)s1)c1cccc([N+](=O)[O-])c1	.	-	.	.	-	.
COc1ccc(C(=O)/C=C/Nc2cc(C)on2)c(OC)c1	-	-	-	-	31	-
Nc1nonc1-n1nnc(C(=O)N/N=C/c2ccccc2Cl)c1CSc1ccccc1	-	-	-	-	30	-
COc1ccc(-c2sc3ccc(OC)cc3c2C#Cc2cncn2C)cc1	-	75	-	-	-	-
O=[N+]([O-])c1ccc(N/N=C/c2ccc(OCc3cccc4ccccc34)cc2)nc1	-	-	-	-	28	-
CC(C)CNS(=O)(=O)CC1NCc2cc3c(cc21)OCO3 (configuration not stated)	-	.	-	-	.	-
O=C(Nc1nnc(CSCc2ccccc2F)s1)c1cccc([N+](=O)[O-])c1	46	-	-	-	-	-
Cc1cc(-c2ccc(Cl)cc2)n2nc(C)cc2n1	-	-	-	-	-	-
C=CCN1C(=O)[C@@H](CC(=O)NCc2cccc3ccccc23)[C@]2(C(=O)OC)CCCCC=C12	-	.	-	-	.	-
CCCC1CCC2(CC1)CCC2OC(=S)NCc1ccc(Cl)cc1 (configuration not stated)	.	.	-	.	.	-
C=CCn1c(=NC(=O)C2CCCCC2)sc2cc(NC(C)=O)ccc21	-	-	-	-	-	-
COC(=O)C1=C(C)N(C)C(=NCC2CC2)NC1c1ccccc1 (configuration not stated)	-	.	-	-	.	-
CCCN1CNc2c(c(=O)[nH]c(=S)n2CCc2c(Cl)cccc2Cl)C1	.	.	-	.	.	-
CN(Cc1cn(CC2CCCCC2)nn1)S(=O)(=O)c1ccccc1Br	-	.	-	-	.	-
NNc1nc2ccc(F)cc2s1	-	77	-	-	-	-
COc1ccc(/C=N/NC(=O)c2nnn(-c3nonc3N)c2CN(C)c2ccccc2)cc1	-	-	-	-	24.1	-
COc1ccc([C@H](C#Cc2ccccc2)CC(=O)O)cc1OC1CCCC1	-	.	-	-	.	-
CC1(Cc2cc(Cl)ccc2C(F)(F)F)C(=O)Nc2cc(C(F)(F)F)ccc21 (configuration not stated)	-	.	-	-	.	-
Nc1ccc2oc(-c3ccccn3)nc2c1	-	-	-	-	-	-
CC[C@H](NC(=O)[C@@H](Cc1ccccc1)NC(=O)[C@H]1O[C@@H](n2cnc3c(=O)[nH]c(N)nc32)[C@H](O)[C@@H]1O)c1ccccc1	-	.	-	-	.	-

Screens: PubChem, several laboratories
